Data as given in the supplement of paper PMC10849652.
The full data set covers some 7,900 targets. This sample favours those with a hit. About 0.6% of all pairs of compound and target were hits. Values without a mark were called inactive.

Compound: c1cn2cc(-c3ccc4cn[nH]c4c3)nc(Nc3ccc(N4CCOCC4)cc3)c2n1 [entospletinib]
Assay: log2 fold change, soluble protein after heating vs DMSO (PISA); higher = thermal stabilisation; K562 cells, 10 uM, 30 min; active = over 0.2 and 3.5 SD of the protein, either way, in both replicates (recomputed)
Outline: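 K562 cells at 2×10^6 cells/mL were treated for 30 min with 10 μM compound, and aliquots were heated for 3 min over 48°C-58°C before pooling. Extraction used PBS with 0.5% NP-40 at 4°C, and soluble protein was the supernatant after 21,000xg for 90 min, measured by TMTpro 16plex LC-MS/MS with channel sums equalised. Thermal stability values, relative to control samples and from duplicates, are log2 fold changes.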

Chain of UniProt Q9Y6H1 (Q9Y6H1 whole entry, looked up): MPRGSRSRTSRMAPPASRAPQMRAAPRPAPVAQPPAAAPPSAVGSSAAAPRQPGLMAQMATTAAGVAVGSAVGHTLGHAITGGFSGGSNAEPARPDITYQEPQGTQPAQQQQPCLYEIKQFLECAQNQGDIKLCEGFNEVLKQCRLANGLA
Chain of UniProt Q8NHZ8 (Q8NHZ8 whole entry, looked up): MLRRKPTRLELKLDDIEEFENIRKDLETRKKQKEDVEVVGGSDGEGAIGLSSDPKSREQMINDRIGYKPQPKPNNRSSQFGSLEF
Chain of UniProt P14635 (P14635 whole entry, looked up): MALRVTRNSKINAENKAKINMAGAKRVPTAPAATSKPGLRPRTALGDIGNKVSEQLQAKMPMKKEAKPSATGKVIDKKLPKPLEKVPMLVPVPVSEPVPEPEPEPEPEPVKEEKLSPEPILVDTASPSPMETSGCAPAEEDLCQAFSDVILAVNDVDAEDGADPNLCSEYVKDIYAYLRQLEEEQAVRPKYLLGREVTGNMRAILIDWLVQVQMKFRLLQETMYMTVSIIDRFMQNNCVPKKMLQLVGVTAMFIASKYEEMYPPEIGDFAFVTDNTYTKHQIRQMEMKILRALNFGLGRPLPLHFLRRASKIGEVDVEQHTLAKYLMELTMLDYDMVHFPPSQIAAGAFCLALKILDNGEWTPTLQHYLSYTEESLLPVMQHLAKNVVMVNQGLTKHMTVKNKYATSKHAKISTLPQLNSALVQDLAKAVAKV
Chain of UniProt Q2TAC2 (Q2TAC2 whole entry, looked up): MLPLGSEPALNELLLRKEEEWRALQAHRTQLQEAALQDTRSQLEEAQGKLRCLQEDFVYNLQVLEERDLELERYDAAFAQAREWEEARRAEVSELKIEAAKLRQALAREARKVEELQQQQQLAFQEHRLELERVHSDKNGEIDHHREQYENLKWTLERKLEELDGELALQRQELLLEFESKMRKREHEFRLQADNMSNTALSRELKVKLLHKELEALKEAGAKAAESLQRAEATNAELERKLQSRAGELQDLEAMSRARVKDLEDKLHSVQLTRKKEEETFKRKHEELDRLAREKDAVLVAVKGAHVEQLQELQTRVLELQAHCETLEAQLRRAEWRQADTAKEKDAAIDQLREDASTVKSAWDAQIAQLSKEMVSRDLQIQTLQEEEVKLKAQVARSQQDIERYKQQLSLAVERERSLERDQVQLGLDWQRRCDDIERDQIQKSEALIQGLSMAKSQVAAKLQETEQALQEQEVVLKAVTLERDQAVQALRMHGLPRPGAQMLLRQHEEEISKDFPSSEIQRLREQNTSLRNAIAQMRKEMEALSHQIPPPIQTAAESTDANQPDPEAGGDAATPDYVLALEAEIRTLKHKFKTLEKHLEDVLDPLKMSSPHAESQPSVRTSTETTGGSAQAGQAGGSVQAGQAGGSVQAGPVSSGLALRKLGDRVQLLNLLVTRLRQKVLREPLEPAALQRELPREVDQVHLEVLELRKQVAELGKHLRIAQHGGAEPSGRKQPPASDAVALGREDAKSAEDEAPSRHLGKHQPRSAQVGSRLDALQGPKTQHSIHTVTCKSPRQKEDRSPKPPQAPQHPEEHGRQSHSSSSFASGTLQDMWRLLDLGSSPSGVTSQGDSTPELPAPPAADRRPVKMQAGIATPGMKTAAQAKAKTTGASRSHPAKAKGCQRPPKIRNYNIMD
Chain of UniProt Q99653 (Q99653 whole entry, looked up): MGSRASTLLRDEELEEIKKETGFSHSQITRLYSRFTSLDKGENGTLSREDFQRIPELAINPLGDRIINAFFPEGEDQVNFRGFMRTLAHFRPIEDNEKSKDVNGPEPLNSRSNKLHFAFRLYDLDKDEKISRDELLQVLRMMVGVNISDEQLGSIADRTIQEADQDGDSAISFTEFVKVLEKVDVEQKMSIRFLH
Chain of UniProt P23786 (P23786 whole entry, looked up): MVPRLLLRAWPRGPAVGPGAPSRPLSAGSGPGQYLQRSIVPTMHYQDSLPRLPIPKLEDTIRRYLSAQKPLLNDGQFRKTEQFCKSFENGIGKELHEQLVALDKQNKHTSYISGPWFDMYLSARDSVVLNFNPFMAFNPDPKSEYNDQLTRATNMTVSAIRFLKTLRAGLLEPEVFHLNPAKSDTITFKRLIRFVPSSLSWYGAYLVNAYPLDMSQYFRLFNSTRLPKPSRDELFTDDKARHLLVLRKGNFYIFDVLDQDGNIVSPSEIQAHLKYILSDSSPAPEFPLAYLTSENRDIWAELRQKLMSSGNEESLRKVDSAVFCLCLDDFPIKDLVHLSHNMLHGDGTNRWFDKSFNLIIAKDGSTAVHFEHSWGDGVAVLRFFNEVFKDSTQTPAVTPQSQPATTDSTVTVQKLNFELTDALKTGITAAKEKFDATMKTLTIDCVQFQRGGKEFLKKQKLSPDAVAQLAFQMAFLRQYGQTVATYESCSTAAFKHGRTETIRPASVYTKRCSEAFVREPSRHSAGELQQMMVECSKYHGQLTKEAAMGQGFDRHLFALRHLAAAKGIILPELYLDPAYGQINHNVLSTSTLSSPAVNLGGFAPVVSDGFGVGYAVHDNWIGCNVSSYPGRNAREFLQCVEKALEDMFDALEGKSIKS
Chain of UniProt O95628 (O95628 whole entry, looked up): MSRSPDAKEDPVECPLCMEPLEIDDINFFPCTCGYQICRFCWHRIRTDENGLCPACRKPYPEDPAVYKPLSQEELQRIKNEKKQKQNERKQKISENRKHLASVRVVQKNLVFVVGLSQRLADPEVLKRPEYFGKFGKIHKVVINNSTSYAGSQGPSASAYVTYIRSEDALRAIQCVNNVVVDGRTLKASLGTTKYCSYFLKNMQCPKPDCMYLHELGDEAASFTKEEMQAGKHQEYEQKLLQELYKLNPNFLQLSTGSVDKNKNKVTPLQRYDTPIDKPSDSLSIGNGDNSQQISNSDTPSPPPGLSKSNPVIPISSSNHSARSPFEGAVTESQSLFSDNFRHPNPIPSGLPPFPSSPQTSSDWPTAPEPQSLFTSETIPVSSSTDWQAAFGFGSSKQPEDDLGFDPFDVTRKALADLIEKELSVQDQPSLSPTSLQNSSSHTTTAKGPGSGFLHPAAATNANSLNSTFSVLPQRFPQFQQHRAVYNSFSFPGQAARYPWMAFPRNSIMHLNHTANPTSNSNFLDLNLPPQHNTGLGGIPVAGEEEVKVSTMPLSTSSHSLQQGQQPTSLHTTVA
Chain of UniProt Q13286 (Q13286 whole entry, looked up): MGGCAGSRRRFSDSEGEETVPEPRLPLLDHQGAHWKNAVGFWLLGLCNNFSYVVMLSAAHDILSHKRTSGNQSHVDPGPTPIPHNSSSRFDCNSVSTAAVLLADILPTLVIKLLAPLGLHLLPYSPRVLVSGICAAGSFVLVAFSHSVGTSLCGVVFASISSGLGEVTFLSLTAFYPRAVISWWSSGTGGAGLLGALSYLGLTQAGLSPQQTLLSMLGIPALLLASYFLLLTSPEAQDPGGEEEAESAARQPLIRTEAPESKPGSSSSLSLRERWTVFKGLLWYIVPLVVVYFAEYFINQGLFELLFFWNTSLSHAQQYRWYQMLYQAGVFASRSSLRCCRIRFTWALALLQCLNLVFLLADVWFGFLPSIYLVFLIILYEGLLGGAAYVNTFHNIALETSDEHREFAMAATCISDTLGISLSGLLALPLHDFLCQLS
Chain of UniProt Q9UBY8 (Q9UBY8 whole entry, looked up): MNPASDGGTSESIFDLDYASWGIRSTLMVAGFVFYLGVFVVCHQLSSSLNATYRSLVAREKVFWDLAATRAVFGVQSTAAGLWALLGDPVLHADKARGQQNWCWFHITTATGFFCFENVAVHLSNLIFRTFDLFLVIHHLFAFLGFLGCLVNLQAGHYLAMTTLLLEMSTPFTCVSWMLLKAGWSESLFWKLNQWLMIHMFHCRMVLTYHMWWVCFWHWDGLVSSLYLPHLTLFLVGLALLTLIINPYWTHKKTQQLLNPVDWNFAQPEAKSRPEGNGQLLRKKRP
Chain of UniProt Q8WUD6 (Q8WUD6 whole entry, looked up): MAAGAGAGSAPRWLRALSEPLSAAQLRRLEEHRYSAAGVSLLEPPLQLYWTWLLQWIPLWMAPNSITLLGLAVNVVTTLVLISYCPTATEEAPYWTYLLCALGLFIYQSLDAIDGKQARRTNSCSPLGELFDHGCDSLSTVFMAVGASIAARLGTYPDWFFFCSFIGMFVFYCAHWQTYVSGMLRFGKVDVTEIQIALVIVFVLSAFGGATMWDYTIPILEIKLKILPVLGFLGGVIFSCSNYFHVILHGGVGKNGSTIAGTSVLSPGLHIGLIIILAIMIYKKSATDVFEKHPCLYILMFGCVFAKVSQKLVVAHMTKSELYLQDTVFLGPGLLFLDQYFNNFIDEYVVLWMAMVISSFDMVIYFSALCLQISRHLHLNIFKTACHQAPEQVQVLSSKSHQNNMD
Chain of UniProt P00915 (P00915 whole entry, looked up): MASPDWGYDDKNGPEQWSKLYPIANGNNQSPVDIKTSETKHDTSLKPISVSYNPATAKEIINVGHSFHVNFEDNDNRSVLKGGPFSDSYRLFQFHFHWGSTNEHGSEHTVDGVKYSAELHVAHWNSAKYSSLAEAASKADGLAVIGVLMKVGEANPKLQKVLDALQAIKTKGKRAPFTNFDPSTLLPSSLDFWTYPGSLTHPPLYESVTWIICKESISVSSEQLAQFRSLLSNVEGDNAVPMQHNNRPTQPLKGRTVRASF
Chain of UniProt Q99807 (Q99807 whole entry, looked up): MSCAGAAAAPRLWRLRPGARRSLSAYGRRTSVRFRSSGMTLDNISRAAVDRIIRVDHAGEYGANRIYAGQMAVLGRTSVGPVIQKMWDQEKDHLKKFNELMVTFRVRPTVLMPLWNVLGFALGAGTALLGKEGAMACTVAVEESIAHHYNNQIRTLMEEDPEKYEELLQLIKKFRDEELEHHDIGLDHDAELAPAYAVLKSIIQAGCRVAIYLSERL
Chain of UniProt P30281 (P30281 whole entry, looked up): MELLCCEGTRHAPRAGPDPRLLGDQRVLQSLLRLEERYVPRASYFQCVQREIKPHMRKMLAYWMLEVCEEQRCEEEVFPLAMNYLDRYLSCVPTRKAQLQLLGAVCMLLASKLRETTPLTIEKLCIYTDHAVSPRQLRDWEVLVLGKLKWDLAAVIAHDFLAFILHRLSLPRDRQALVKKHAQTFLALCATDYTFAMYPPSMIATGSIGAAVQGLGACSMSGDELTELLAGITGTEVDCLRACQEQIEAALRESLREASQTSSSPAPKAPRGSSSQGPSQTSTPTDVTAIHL

Target | log2 fold change
CBS (UniProt P35520) | 0.016
CLUH (UniProt O75153) | 0.06
CCNB1 (UniProt P14635) | -0.015
CRLS1 (UniProt Q9UJA2) | -0.036
CDK8 (UniProt P49336) | -0.037
CBX1 (UniProt P83916) | 0.066
CRK (UniProt P46108) | -0.022
CLN8 (UniProt Q9UBY8) | 0.022
CDC26 (UniProt Q8NHZ8) | 0.023
CHCHD2 (UniProt Q9Y6H1) | 0.028
COPS8 (UniProt Q99627) | 0
COA6 isoform 2 (UniProt Q5JTJ3) | 0.004
CSNK1A1 (UniProt P48729) | 0.009
C19orf53 (UniProt Q9UNZ5) | 0.099
CNN1 (UniProt P51911) | -0.067
CHKA (UniProt P35790) | 0.021
CCDC59 (UniProt Q9P031) | 0.002
CPSF3 (UniProt Q9UKF6) | 0
CASC3 (UniProt O15234) | 0.485 (active)

Target | log2 fold change
CLN3 (UniProt Q13286) | 0.065
CCND3 (UniProt P30281) | -0.154
CLTB (UniProt P09497) | -0.025
CHP1 (UniProt Q99653) | 0.044
COQ9 (UniProt O75208) | -0.022
CSNK1D (UniProt P48730) | 0.109
CKS2 (UniProt P33552) | 0.04
CHPT1 (UniProt Q8WUD6) | 0.047
CLCN3 (UniProt P51790) | -0.003
CCDC57 (UniProt Q2TAC2) | -0.044
CLCN7 (UniProt P51798) | -0.007
CPSF6 isoform 2 (UniProt Q16630) | 0.064
CFAP47 (UniProt Q6ZTR5) | -0.052
CDK11B (UniProt P21127) | 0.14
CA1 (UniProt P00915) | 0.018
COQ7 (UniProt Q99807) | 0.026
CNOT4 isoform 9 (UniProt O95628) | 0.02
CPT2 (UniProt P23786) | 0.206
CKB (UniProt P12277) | 0.063
